# The full list was thinned out, with hits kept by preference.
# PTAP-TSG101 blk: qHTS Validation Assay for Inhibitors of HIV-1 Budding by Blocking the Interaction of PTAP/TSG101: Sytravon Library Screen. Tumor susceptibility gene 101 protein (Homo sapiens), Q99816. Fluorescence polarization, FITC-PTAP peptide/Tsg101, 20 min. Potency, µM (series often up to 115 µM), actives largely listed as inhibitors. 44,000 tested, under 10 active. AID 1347069, 2019
#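 qHTS FP binding, 20 min r.t.: 10 uM Tsg101 domain + 50 nM FITC-PTAP peptide, pH 7.5 HEPES buffer with TCEP and EDTA.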
# GALK inh: qHTS Assay for Inhibitors of Human Galactokinase (GALK): NCGC Sytravon Library Screen | Potency, µM (titrated, usually from 57.5 µM), most hits filed as inhibitors | recombinant GALK, Kinase-Glo ATP luminescence, 1 h | AID 1347072, 2019 | 44,000 tested, under 10 active | P51570
#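 Reactions with and without enzyme served as controls. GALK at 5 nM phosphorylates 100 uM galactose using 35 uM ATP (HEPES pH 8.0, Mg2+) for 1 h at RT, with luminescence read 10 min after adding Kinase-Glo Plus.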
# B2AR arrestin ag: qHTS assay of beta-arrestin-biased ligands of beta2-adrenergic receptor: NCGC Sytravon Library Screen | HTLA Tango cells, beta-arrestin recruitment, luciferase luminescence, 18 h | AID 1347077, 2019 | 44,000 tested, under 10 active | Potency, µM (titrated, usually from 46.1 µM), most hits filed as activators
#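 Tango cells expressing recombinant beta2-AR and beta-arrestin were treated with compounds (up to 46 microM titration) in DMEM with 1% FBS for 18 hr at 37 degrees C. Beta-arrestin recruitment drove tTA-dependent luciferase, read by luminescence; curves were fitted and classed.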
# HTT promoter inh: Primary qHTS for Identification of Small Molecule Inhibitors of Huntingtin Promoter Activity; HEK293 HTT promoter firefly luciferase reporter, 24 h; Potency, µM (titrated, usually from 57.5 µM), usual class: inhibitors; actives 0.93% (n = 48,000); further: nearly all actives have a fitted effect of over 50% in size
#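 Luminescence was read after Dual-Glo reagent and a 10 min room-temperature incubation. Values were normalized to vehicle (0% activity) and zero RLU (-100% activity). Reporter HEK293 cells had been exposed to compounds (up to 57.5 uM final) for 24 h.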
# HTT-AS act: Primary qHTS for Identification of Small Molecule Activators of Huntingtin-Antisense Promoter Activity; HEK293 HTT-AS promoter firefly luciferase reporter, 24 h; response scale: percent change from vehicle, -100% = no light; Potency, µM (top dose mostly 57.5 µM), usual class: activators; actives 0.24% (n = 48,000); AID 1508624, 2021; further: nearly all actives have a fitted effect of over 55% in size
#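 HEK293 Fluc reporter, 2,500 cells/well, 24 h pre-culture; cpds up to 57.5 uM final, 24 h 37 degrees C; Dual-Glo, 10 min RT; normalized vehicle = 0%, zero RLU = -100%.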
# NTMT1 inh: Primary qHTS for Inhibitors of N-terminal methyltransferase 1 (NTMT1): MTaseGlo Assay; Potency, µM (titrated, usually from 114 µM), hits mostly inhibitors; NTMT1 MTase-Glo SAH luminescence, purified enzyme; actives 2.5% (n = 59,000); AID 1645870, 2021; further: nearly all actives have a fitted effect of over 65% in size
# Target sequence (Q9BV86 whole entry, looked up): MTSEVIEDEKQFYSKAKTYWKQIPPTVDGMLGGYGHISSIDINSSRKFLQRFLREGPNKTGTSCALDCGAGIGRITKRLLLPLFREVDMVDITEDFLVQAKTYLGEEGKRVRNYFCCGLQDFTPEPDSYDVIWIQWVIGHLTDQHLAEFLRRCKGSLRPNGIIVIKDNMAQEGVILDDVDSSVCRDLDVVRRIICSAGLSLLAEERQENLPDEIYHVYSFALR
# CLK4 inh-1: Confirmation Assay for Inhibitors of CDC-like Kinase 4 (Kinase-Glo Assay): SAR round 2. shares compounds with NTMT1 inh. recombinant Clk4, Kinase-Glo ATP luminescence, 4.5 h. Potency, µM (series often up to 76.9 µM), most hits filed as inhibitors. actives 90% (n = 90)
# Target sequence (Q9HAZ1 whole entry, looked up): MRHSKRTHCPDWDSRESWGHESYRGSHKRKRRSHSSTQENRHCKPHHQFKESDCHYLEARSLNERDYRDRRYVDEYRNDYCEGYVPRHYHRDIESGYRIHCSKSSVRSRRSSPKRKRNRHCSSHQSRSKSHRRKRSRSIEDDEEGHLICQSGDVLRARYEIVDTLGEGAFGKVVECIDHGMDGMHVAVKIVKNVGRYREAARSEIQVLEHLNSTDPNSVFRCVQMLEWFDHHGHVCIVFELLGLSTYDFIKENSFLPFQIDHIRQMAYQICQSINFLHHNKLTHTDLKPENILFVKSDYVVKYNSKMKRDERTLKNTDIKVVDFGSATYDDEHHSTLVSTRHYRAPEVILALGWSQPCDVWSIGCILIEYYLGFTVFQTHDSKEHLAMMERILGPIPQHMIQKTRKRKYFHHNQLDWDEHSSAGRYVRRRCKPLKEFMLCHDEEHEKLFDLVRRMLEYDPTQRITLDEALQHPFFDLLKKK
# CLK4 inh-2: Kinase Inhibition Study on Inhibitors of CDC-like Kinase 4 (Reaction Biology data): SAR round 2. Potency, µM, most hits filed as inhibitors. actives 100% (n = 65). Reaction Biology kinase assay, 10 uM ATP. shares compounds with NTMT1 inh; calls by dose curve
# DYRK1A RBC: Kinase Inhibition Study on Inhibitors of Dyrk1a (Reaction Biology data). Potency, µM, usual class: inhibitors. Reaction Biology kinase assay, 10 uM ATP. shares compounds with NTMT1 inh. actives 90% (n = 65);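 active means compounds that showed inhibition of Dyrk1a and received a fitted potency; inactive means compounds that showed no inhibition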
# CLK2 inh: Kinase Inhibition Study on Inhibitors of CDC-like Kinase 2 (Reaction Biology data) | actives 90% (n = 65) | AID 504427, 2011 | Potency, µM, usual class: inhibitors | Reaction Biology kinase assay, 10 uM ATP | shares compounds with NTMT1 inh;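 active means compound that inhibits Clk2 kinase in the dose series, with an IC50 potency reported; inactive means no inhibition seen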
# CLK3 RBC: Kinase Inhibition Study on Inhibitors of CDC-like Kinase 3 (Reaction Biology data). shares compounds with NTMT1 inh. AID 504428, 2011. Potency, µM, usual class: inhibitors. recombinant CLK3 kinase assay, 10 uM ATP. actives 40% (n = 65);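 active means compounds that inhibited Clk3 enough in the ten-dose series to give a half-maximal potency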
# DYRK1B inh: Kinase Inhibition Study on Inhibitors of Dyrk1b (Reaction Biology data); actives 80% (n = 65); Potency, µM, hits mostly inhibitors; shares compounds with NTMT1 inh; Recombinant Dyrk1b kinase assay, 10 uM ATP;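 active means compounds whose dose response shows an inhibitor phenotype against the kinase Dyrk1b; inactive means compounds showing no inhibitor phenotype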
# CLK1 inh: Kinase Inhibition Study on Inhibitors of CDC-like Kinase 1 (Reaction Biology data); shares compounds with NTMT1 inh; Potency, µM, hits mostly inhibitors; AID 504430, 2011; recombinant Clk1 kinase assay, 10 uM ATP; actives 90% (n = 65);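 active means compounds that block the splicing kinase Clk1 enough to give a fitted half-inhibition concentration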
# Sfp PPTase inh: qHTS Assay for Inhibitos of Bacillus subtilis Sfp phosphopantetheinyl transferase (PPTase): Chemistry Optimization Followup; actives 78% (n = 230); shares compounds with NTMT1 inh; purified Sfp PPTase enzyme activity, qHTS; AID 540350, 2011; Potency, µM (highest dose often 114 µM), usual class: inhibitors
# Bsub HM489 growth: qHTS for Inhibitos of Bacillus subtilis Sfp phosphopantetheinyl transferase (PPTase): Chemistry Optimization Followup in B. Subtilis HM489; shares compounds with NTMT1 inh; B. subtilis HM489 (acpS-) growth, BacTiter-Glo, 5 h; Potency, µM (highest dose often 114 µM), usual class: inhibitors; actives 50% (n = 220); AID 540353, 2011
# Sfp gel opt: Gel-Based Assay for Inhibitos of Bacillus subtilis Sfp phosphopantetheinyl transferase (PPTase): Chemistry Optimization Followup; shares compounds with NTMT1 inh; purified Sfp PPTase, gel-based product detection; Potency, µM (titrated, usually from 250 µM), most hits filed as inhibitors; actives 54% (n = 220)
# Sfp inh SAR2: qHTS Assay for Inhibitors of Bacillus subtilis Sfp phosphopantetheinyl transferase (PPTase): SAR Round 2; actives 87% (n = 230); purified Sfp enzyme, PPTase activity, qHTS; Potency, µM (titrated, usually from 57.1 µM), actives largely listed as inhibitors; shares compounds with NTMT1 inh
# HSD17B4 counter: Extended Characterization of HPGD Inhibitors: Counterscreen Against HSD17b4; shares compounds with NTMT1 inh; Potency, µM (series often up to 57.1 µM), actives largely listed as inhibitors; AID 743187, 2013; purified HSD17B4, estradiol/NAD+, NADH fluorescence; actives 10% (n = 230)
# ALDH1A1 inh: Extended Characterization of HPGD Inhibitors: Counterscreen Against ALDH1A1; actives 93% (n = 230); recombinant ALDH1A1, NADH fluorescence, propionaldehyde/NAD+; Potency, µM (titrated, usually from 57.1 µM), hits mostly inhibitors; shares compounds with NTMT1 inh
# NNMT counter: Counterscreen qHTS for Inhibitors of N-terminal methyltransferase 1 (NTMT1): NNMT MTaseGlo assay | Potency, µM (series often up to 57.1 µM), usual class: inhibitors | shares compounds with NTMT1 inh | actives 10% (n = 120) | NNMT MTase-Glo luminescence, SAH detection
# A number is an active result; - = inactive; ? = inconclusive; . = no result given; [ ] = remark or other dose. Unless noted, the call rests on the fitted dose curve; in most records, active means well fitted curve in the direction sought with a large enough effect; inconclusive means small, poorly fitted or top-dose-only effect, or another doubt; inactive means no such curve, though single readings can be large; an effect the other way counts as inactive or inconclusive.
SMILES,PTAP-TSG101 blk,GALK inh,B2AR arrestin ag,HTT promoter inh,HTT-AS act,NTMT1 inh,others
CC(=O)c1ccc(-c2ccc3ncnc(NCc4ccc(C)o4)c3c2)o1,.,.,.,.,.,?,CLK4 inh-1=0.29µM;CLK4 inh-2=0.56;DYRK1A RBC=5.8µM;CLK2 inh=6.9µM;CLK3 RBC=-;DYRK1B inh=10µM;CLK1 inh=7µM
CCCCC/C(C=O)=C\c1ccccc1,.,.,.,-,-,-,
CN(C)C(=O)Nc1cc(-c2ccccc2)ccc1N(C)C,.,.,.,.,.,-,NNMT counter=-
N#Cc1ccc(-c2ccc(=O)n(CC(=O)NCCc3ccccc3)n2)cc1,.,.,.,.,.,-,
COc1cc2c(NC3CCN(C)CC3)nc(N3CCCN(C)CC3)nc2cc1OCCCN(C)C,.,.,.,.,.,-,
COc1c(C)c(C(=O)c2ccc(N)c(C(=O)O)c2)n2ccccc12,.,.,.,.,.,-,NNMT counter=-
Fc1cccc(CNc2ncnc3ccc(-c4cccc(Cl)c4)cc23)c1,.,.,.,.,.,-,
Cc1cccc(-c2noc(-c3ccc(N4CCCC4)c([N+](=O)[O-])c3)n2)c1,-,-,-,?,-,?,
Fc1ccc(CNc2nc(-c3ccccc3C(F)(F)F)nc3ccccc23)cc1,.,.,.,.,.,-,
CCN(C(=O)c1ccccc1OC)c1cc2c(cc1N1CCNC[C@H]1C)n(C)c(=O)n2C,.,.,.,.,.,-,
FC(F)(F)c1ccccc1-c1nc(NCc2ccc(-c3ccc(Cl)cc3)cc2)c2ccccc2n1,.,.,.,.,.,-,
Cc1ccnc(NC(=O)N2CCN(c3cccc(C(F)(F)F)c3)CC2)c1,.,.,.,.,.,-,Sfp PPTase inh=-;Bsub HM489 growth=?;Sfp gel opt=-;Sfp inh SAR2=-;HSD17B4 counter=-;ALDH1A1 inh=11µM
CS(=O)(=O)CCNCc1ccc(-c2ccc3ncnc(Nc4ccc(OCc5cccc(F)c5)c(Cl)c4)c3c2)o1,.,.,.,?,-,-,CLK4 inh-1=-
Cc1nc(NC(=O)N2CCCC2C(N)=O)sc1-c1csc(C(C)(C)C)n1 (stereo not given),.,.,.,.,.,-,
